# According to paper PMC7862700, “An all-to-all approach to the identification of sequence-specific readers for epigenetic DNA modifications on cytosine”:
# Assays:
# Experiment in all cases: DAPPL (digital affinity profiling via proximity ligation, sequencing); 10 mM Tris-HCl pH 7.5, 50 mM NaCl, 1 mM DTT, 4% glycerol, room temperature, 30 min; GST-TFs on glutathione beads, 16-mer random dsDNA library, 0.1% formaldehyde crosslink after washing; high values mean tight binding
# FLI1 = biological target: T1, FLI1 (Homo sapiens, UniProt Q01543 1-452); settings: protein: recombinant; tags: N-terminal GST; dsDNA, one strand shown
# T1 sequence: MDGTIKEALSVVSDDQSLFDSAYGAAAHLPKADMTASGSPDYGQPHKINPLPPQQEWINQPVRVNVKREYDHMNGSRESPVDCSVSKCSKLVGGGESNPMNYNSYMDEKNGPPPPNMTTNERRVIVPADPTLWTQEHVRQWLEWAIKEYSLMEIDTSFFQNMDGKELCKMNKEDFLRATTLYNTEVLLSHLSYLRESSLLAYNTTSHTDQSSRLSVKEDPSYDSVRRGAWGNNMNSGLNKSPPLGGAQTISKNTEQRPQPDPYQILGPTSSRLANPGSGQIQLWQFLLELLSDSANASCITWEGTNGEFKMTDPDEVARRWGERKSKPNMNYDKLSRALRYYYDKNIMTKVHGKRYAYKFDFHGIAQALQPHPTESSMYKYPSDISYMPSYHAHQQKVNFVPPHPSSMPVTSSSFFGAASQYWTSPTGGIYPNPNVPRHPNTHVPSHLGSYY
# Outline: (§1)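 Binding signal is each hexamer's read frequency for a factor divided by its frequency in the tag-only sample. The factors were GST-fused human transcription factors from yeast, captured on glutathione beads, DNA-barcoded and pooled with that sample. Pools were incubated with 200 nmole of a random double-stranded 16-mer DNA library in Tris/NaCl/DTT/glycerol buffer at room temperature for 30 min, then washed, crosslinked with 0.1% formaldehyde, proximity-ligated with BsaI/T4 ligase (1 h, 37 °C), PCR-amplified and sequenced on an Illumina NextSeq500.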
# ELK1 = biological target: T2, ELK1 (Homo sapiens, UniProt P19419 1-428); settings: protein: recombinant; tags: N-terminal GST; dsDNA, one strand shown
# T2 sequence: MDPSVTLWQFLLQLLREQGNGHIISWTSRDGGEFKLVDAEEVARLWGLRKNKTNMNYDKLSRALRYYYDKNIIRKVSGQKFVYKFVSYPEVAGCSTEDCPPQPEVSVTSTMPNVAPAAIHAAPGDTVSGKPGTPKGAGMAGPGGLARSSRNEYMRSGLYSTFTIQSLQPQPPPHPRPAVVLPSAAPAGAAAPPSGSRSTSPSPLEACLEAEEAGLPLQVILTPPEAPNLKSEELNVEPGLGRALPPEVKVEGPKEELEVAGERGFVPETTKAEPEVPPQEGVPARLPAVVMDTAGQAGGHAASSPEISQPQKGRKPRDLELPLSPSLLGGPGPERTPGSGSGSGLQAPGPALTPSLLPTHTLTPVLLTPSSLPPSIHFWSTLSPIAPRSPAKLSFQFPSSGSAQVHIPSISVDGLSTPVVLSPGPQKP
# Outline: as §1
# GABPA = biological target: T3, GABPA (Homo sapiens, UniProt Q06546 1-454); settings: protein: recombinant; tags: N-terminal GST; dsDNA, one strand shown
# T3 sequence: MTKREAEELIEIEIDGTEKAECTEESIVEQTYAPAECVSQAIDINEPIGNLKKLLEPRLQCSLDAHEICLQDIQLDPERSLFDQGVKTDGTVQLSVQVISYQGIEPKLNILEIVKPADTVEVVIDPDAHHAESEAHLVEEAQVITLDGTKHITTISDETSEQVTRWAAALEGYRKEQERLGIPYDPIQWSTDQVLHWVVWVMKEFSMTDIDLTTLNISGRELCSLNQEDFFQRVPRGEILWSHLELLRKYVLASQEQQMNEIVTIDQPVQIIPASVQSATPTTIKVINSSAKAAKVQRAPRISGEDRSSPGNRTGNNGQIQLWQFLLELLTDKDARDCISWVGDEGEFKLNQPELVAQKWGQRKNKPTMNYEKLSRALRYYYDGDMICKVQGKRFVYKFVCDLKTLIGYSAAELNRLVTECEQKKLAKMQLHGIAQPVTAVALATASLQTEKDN
# Outline: as §1
# ERG = biological target: T4, ERG (Homo sapiens, UniProt P11308 1-479); settings: protein: recombinant; tags: N-terminal GST; dsDNA, one strand shown
# T4 sequence: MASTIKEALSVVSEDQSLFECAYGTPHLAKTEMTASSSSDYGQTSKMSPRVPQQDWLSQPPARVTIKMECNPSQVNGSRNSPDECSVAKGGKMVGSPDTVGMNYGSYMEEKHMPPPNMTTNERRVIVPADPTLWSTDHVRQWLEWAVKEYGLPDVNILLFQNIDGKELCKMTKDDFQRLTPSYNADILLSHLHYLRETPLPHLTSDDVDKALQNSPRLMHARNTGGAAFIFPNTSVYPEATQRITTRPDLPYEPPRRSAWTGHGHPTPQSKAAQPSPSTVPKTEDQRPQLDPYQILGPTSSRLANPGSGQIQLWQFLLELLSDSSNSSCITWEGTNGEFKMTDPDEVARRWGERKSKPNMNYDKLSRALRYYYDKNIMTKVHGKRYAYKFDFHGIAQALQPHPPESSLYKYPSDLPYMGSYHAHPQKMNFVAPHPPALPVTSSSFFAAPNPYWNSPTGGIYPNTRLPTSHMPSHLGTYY
# Outline: as §1
# ELF1 = ELF1 (Homo sapiens, UniProt P32519 1-619); settings: protein: recombinant; tags: N-terminal GST; dsDNA, one strand shown
# Outline: as §1
# EHF = biological target: T5, EHF (Homo sapiens, UniProt Q9NZC4 1-300); settings: protein: recombinant; tags: N-terminal GST; dsDNA, one strand shown
# T5 sequence: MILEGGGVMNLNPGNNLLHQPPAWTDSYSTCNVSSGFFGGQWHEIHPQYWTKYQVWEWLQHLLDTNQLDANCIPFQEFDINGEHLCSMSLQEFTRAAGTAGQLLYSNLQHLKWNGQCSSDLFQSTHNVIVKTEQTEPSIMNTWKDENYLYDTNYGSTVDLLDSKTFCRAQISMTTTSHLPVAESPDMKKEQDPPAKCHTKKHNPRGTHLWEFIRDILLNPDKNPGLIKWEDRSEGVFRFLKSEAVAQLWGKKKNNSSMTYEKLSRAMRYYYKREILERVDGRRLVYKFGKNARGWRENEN
# Outline: as §1
# SPI1 = SPI1 (Homo sapiens, UniProt P17947 1-270); settings: protein: recombinant; tags: N-terminal GST; dsDNA, one strand shown
# Outline: as §1
# SPIB = SPIB (Homo sapiens, UniProt Q01892 1-262); settings: protein: recombinant; tags: N-terminal GST; dsDNA, one strand shown
# Outline: as §1
# ELK3 = biological target: T6, ELK3 (Homo sapiens, UniProt P41970 1-407); settings: protein: recombinant; tags: N-terminal GST; dsDNA, one strand shown
# T6 sequence: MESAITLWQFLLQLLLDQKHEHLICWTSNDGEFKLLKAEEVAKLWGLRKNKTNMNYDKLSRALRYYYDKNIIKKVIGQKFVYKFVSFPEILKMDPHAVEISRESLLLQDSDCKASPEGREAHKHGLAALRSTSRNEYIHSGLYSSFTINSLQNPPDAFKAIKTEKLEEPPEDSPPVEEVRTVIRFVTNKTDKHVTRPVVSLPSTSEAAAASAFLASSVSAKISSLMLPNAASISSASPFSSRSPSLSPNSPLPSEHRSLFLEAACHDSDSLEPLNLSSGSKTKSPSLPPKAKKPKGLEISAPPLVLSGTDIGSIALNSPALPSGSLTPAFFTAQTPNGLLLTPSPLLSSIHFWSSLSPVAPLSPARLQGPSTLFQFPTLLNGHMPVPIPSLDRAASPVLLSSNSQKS
# Outline: as §1
# FEV = biological target: T7, FEV (Homo sapiens, UniProt Q99581 1-238); settings: protein: recombinant; tags: N-terminal GST; dsDNA, one strand shown
# T7 sequence: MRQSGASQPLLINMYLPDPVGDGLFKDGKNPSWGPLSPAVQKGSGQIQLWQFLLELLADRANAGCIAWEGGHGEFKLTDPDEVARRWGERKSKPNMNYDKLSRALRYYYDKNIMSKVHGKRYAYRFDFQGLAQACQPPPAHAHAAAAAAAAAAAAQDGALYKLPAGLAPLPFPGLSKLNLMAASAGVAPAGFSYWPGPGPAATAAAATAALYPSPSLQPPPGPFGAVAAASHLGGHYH
# Outline: as §1
# ETV5 = ETV5 (Homo sapiens, UniProt P41161 1-510); settings: protein: recombinant; tags: N-terminal GST; dsDNA, one strand shown
# Outline: as §1
# HSF1 = HSF1 (Homo sapiens, UniProt Q00613 1-529); settings: protein: recombinant; tags: N-terminal GST; chain copies: 3; dsDNA, one strand shown
# Outline: as §1
# SPIC = biological target: T8, SPIC (Homo sapiens, UniProt Q8N5J4 1-248); settings: protein: recombinant; tags: N-terminal GST; dsDNA, one strand shown
# T8 sequence: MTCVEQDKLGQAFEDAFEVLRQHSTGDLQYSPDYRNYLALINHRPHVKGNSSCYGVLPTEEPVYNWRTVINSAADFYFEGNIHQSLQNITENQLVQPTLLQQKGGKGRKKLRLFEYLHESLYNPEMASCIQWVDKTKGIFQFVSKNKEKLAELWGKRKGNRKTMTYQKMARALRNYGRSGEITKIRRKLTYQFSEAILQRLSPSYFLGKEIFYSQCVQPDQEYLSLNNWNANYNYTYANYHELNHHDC
# Outline: as §1
# ELF4 = ELF4 (Homo sapiens, UniProt Q99607 1-663); settings: protein: recombinant; tags: N-terminal GST; dsDNA, one strand shown
# Outline: as §1
# ELK4 = biological target: T9, ELK4 (Homo sapiens, UniProt P28324-2 1-405); settings: protein: recombinant; tags: N-terminal GST; dsDNA, one strand shown
# T9 sequence: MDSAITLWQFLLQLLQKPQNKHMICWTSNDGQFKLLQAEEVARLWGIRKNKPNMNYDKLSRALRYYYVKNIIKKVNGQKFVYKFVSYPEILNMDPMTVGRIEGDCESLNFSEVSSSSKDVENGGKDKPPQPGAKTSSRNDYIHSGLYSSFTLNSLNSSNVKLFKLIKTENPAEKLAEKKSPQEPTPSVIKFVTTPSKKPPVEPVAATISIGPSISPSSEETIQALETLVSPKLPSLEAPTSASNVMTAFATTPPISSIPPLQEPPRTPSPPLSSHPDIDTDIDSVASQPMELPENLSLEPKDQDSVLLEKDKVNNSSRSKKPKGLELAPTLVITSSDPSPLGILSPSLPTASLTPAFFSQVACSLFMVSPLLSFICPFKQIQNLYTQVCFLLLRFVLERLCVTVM
# Outline: as §1
# ETV2 = biological target: T10, ETV2 (Homo sapiens, UniProt O00321 1-342); settings: protein: recombinant; tags: N-terminal GST; dsDNA, one strand shown
# T10 sequence: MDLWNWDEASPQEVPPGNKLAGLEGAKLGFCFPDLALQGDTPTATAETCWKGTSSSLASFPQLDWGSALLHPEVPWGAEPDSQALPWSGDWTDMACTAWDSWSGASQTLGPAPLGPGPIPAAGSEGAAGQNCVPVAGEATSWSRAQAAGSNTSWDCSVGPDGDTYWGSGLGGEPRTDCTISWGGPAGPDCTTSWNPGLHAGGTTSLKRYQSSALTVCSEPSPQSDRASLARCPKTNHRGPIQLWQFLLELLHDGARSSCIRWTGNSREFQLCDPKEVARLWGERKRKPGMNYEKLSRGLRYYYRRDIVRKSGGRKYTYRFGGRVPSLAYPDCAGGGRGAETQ
# Outline: as §1
# ELF3 = biological target: T11, ELF3 (Homo sapiens, UniProt P78545 1-371); settings: protein: recombinant; tags: N-terminal GST; dsDNA, one strand shown
# T11 sequence: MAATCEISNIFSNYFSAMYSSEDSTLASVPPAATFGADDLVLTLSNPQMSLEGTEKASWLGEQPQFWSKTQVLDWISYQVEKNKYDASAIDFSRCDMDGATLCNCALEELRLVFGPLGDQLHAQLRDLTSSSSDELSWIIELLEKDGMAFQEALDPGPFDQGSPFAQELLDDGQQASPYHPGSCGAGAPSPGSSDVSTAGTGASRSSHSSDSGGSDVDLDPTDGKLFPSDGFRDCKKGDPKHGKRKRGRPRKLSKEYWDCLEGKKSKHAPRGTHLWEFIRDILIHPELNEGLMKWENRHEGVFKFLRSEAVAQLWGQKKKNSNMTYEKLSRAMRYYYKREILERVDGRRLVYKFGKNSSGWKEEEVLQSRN
# Outline: as §1
# CRX = CRX (Homo sapiens, UniProt O43186 1-299); settings: protein: recombinant; tags: N-terminal GST; dsDNA, one strand shown
# Outline: as §1
# ETV1 = ETV1 (Homo sapiens, UniProt P50549 1-477); settings: protein: recombinant; tags: N-terminal GST; dsDNA, one strand shown
# Outline: as §1
# ETV5, sequence (P41161 whole entry): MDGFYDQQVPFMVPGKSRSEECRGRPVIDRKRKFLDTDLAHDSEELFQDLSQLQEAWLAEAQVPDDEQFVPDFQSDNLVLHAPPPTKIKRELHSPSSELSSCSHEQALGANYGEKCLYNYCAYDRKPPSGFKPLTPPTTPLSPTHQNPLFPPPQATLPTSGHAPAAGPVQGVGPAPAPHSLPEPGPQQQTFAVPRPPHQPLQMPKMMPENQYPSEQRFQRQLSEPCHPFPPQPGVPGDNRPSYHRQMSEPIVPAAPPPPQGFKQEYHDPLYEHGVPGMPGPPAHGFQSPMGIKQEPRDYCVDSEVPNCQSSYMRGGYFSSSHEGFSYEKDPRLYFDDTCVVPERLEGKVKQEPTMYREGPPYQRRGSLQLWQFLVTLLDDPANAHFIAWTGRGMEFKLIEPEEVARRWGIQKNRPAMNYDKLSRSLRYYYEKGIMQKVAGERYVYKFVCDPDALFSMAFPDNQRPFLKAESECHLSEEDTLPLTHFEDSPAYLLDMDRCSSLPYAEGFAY
# HSF1, sequence (Q00613 whole entry): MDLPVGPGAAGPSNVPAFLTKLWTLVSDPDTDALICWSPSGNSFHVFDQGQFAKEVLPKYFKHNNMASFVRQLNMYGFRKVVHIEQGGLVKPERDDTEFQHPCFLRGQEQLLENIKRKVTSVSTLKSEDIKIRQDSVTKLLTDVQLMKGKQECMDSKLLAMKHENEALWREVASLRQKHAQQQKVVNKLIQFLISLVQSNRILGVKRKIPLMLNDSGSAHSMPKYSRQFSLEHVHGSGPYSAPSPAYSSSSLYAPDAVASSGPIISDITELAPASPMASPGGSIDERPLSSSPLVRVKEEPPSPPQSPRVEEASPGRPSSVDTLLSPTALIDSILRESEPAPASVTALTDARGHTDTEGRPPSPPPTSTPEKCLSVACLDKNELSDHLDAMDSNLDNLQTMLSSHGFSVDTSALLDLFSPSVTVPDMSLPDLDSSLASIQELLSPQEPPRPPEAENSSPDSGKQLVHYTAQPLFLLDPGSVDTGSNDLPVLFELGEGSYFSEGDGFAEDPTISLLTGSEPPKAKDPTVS
# ELF4, sequence (Q99607 whole entry): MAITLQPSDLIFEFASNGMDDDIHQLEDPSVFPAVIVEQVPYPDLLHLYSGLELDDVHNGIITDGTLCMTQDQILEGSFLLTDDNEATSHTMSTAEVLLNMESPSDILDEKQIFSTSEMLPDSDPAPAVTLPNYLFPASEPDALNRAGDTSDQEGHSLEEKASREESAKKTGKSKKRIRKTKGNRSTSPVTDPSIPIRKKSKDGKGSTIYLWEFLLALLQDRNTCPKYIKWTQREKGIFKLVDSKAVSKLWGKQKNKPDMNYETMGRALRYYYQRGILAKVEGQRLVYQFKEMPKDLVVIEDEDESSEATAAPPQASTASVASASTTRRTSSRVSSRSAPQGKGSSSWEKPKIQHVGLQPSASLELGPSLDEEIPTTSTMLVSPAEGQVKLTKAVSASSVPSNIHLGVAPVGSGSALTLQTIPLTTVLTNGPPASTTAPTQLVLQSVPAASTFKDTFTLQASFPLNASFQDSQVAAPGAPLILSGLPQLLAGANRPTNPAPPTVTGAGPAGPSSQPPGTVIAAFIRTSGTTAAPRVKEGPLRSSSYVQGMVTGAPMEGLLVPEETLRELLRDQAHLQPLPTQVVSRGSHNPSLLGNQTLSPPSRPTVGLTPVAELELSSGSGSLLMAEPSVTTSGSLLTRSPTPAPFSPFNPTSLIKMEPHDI
# ETV1, sequence (P50549 whole entry): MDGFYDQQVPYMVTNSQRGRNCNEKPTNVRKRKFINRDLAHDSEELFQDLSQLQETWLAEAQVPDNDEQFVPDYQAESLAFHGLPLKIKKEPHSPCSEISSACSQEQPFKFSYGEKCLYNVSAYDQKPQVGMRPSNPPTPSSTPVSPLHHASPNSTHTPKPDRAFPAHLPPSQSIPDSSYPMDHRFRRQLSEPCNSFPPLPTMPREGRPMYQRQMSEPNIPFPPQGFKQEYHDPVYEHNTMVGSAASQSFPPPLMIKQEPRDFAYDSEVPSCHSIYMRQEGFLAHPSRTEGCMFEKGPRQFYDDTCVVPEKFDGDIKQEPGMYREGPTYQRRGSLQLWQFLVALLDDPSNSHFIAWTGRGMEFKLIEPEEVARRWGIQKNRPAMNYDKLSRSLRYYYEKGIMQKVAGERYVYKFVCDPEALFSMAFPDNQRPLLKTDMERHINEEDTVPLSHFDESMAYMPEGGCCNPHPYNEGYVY
# CRX, sequence (O43186 whole entry): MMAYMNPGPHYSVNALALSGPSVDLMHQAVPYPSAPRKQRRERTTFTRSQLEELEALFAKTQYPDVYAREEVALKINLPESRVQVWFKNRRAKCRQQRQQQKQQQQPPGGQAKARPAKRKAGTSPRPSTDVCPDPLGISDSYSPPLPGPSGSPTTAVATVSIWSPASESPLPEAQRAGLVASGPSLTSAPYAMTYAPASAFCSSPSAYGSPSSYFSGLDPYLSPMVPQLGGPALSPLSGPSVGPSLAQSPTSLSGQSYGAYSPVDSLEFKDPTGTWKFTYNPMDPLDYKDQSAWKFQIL
# SPIB, sequence (Q01892 whole entry): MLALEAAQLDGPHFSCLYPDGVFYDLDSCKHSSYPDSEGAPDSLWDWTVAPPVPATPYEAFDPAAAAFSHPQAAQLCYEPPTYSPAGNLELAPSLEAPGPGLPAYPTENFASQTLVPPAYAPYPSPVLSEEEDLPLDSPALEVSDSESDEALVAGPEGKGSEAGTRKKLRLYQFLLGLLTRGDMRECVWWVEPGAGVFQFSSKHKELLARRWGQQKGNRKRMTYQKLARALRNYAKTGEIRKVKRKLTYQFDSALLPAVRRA
# ELF1, sequence (P32519 whole entry): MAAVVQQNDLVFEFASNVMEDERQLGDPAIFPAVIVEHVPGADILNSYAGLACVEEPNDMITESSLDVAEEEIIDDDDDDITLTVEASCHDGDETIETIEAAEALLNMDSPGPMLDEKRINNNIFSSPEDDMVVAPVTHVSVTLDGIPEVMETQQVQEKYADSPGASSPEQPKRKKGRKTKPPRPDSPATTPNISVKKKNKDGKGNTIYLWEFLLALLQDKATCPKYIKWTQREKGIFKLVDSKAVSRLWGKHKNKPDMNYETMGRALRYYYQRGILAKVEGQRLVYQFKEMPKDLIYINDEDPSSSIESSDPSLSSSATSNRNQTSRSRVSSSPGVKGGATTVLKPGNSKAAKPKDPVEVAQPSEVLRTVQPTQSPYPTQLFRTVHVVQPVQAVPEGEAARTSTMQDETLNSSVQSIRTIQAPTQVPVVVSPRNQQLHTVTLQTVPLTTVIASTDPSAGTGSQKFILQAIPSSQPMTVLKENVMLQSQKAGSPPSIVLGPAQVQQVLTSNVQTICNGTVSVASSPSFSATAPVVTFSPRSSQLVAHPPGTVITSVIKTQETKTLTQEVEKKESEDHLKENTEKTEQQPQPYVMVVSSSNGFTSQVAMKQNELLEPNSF
sequence,measurement,setting,value
TATAGA,binding signal,FLI1,"1.02 fold enrichment (6-mer frequency, TF over GST control)"
same,binding signal,ELK1,"1.07 fold enrichment (6-mer frequency, TF over GST control)"
same,binding signal,GABPA,"1.12 fold enrichment (6-mer frequency, TF over GST control)"
same,binding signal,ERG,"1 fold enrichment (6-mer frequency, TF over GST control)"
same,binding signal,ELF1,"1.13 fold enrichment (6-mer frequency, TF over GST control)"
same,binding signal,EHF,"1.07 fold enrichment (6-mer frequency, TF over GST control)"
same,binding signal,SPI1,"1.13 fold enrichment (6-mer frequency, TF over GST control)"
same,binding signal,SPIB,"1.07 fold enrichment (6-mer frequency, TF over GST control)"
same,binding signal,ELK3,"1.14 fold enrichment (6-mer frequency, TF over GST control)"
same,binding signal,FEV,"1.04 fold enrichment (6-mer frequency, TF over GST control)"
same,binding signal,ETV5,"1.08 fold enrichment (6-mer frequency, TF over GST control)"
same,binding signal,HSF1,"1.52 fold enrichment (6-mer frequency, TF over GST control)"
same,binding signal,SPIC,"1.04 fold enrichment (6-mer frequency, TF over GST control)"
same,binding signal,ELF4,"1.09 fold enrichment (6-mer frequency, TF over GST control)"
same,binding signal,ELK4,"1 fold enrichment (6-mer frequency, TF over GST control)"
same,binding signal,ETV2,"1.08 fold enrichment (6-mer frequency, TF over GST control)"
same,binding signal,ELF3,"1.17 fold enrichment (6-mer frequency, TF over GST control)"
same,binding signal,CRX,"1.45 fold enrichment (6-mer frequency, TF over GST control)"
same,binding signal,ETV1,"1.13 fold enrichment (6-mer frequency, TF over GST control)"
